# PubChem BioAssay AID463173 (ICCB-Longwood Screening Facility, Harvard Medical School, 2010)
# Among all 52,000 compounds or so, about 4,300 (8.3%) were called active. The list comes from a sample in which actives are over-represented; it also holds similar structures and randomly drawn compounds. Unmarked numbers belong to inactive results. Rule as the data show it: active = survival mostly below about 52% (no sharp cut-off); inactive = mostly above about 56%.
# Test system: DeltatarO mutant
# Assay: S. aureus survival, RN4220 and DeltatarO strains – OD600, teichoic acid synthesis inhibitors, primary screen (AID 463173)
# Conditions: S. aureus RN4220 wild type/DeltatarO growth, OD600, 18 h, active compounds read low, screened at 18.75 µg/mL (by protocol)
row,SMILES,survival
1,COc1ccc2c(c1)CC(C(=O)Nc1ccc(OC)cc1OC)CO2 (configuration not stated),89%
2,Cc1cccc(S(=O)Cc2ccc(C(=O)NC3CCCCCC3)o2)c1 (configuration not stated),81%
3,CC(C)(C)c1cc(C(C)(C)C)c2oc(=O)c(-c3nc4ccccc4[nH]3)cc2c1,69%
4,CCC(Sc1nc2ccccc2c2nc(CCn3c(C)nc4ccccc43)nn12)C(=O)Nc1ccc(F)cc1 (configuration not stated),67%
5,Cc1ccccc1CNC(=O)c1nn(-c2ccccc2F)nc1CO,85%
6,Cc1ccccc1C1C(C#N)=C(N)NC(S)=C1C#N (configuration not stated),93%
7,CCCCOc1ccc(C(=O)Nc2cccc(-c3nc4cccnc4s3)c2)cc1,92%
8,O=C(NCc1ccc(Cl)cc1)c1cnc2sc(N3CCOCC3)nn2c1=O,52% (active)
9,CCOC(=O)CSc1nc2ccccc2c(=O)n1-c1cccc(C)c1,31% (active)
10,CN1CCN(C(=O)C(=O)Nc2c3c(nn2-c2ccc(F)cc2)CSC3)CC1,72%
11,Cc1cc(C)cc(NC(=O)CSc2nc(-c3ccccc3)c3cc(F)ccc3n2)c1,87%
12,COc1cc(OC)c(NC(=O)Nc2nnc(N(C)C3CCCCC3)s2)cc1Cl,23% (active)
13,COc1ccccc1C(=O)NC(=O)Nc1ccc(-n2nc(C(F)(F)F)cc2C(F)(F)F)cc1,59%
14,CCOc1ccc(CCNC(=O)c2cn(C)c3ccc(S(=O)(=O)N4CCOCC4)cc3c2=O)cc1OCC,56% (active)
15,O=c1[nH]c2ccc(NCc3ccc(-c4ccccc4)o3)cc2[nH]1,86%
16,COc1cc(OC)c(NS(=O)(=O)c2c(C(=O)N3CCC(C)CC3)c(C)n(C)c2C)cc1Cl,17% (active)
17,C=Cc1ccc(Cn2c(C(=O)O)c(CNCc3ccccc3)c3ccc(C)cc32)cc1,120%
18,CCc1ccc(NC(=O)Cn2nc(C(F)(F)F)c3c2CCCC3)cc1,94%
19,COc1ccc(NC(=O)c2cn(-c3ccccc3)nc2-c2ccc(C)cc2)cc1,63%
20,CCOC(=O)Cn1c(=N)n(CCOc2ccc(OC)cc2)c2ccccc21,43% (active)
21,CCOC(=O)CN1C(=O)N(c2ccc(C)c(C)c2)S(=O)(=O)c2ccccc21,80%

row,SMILES,survival
1,COc1cccc(Cc2nc3ccccc3nc2SCC(=O)Nc2cccc(C)c2)c1,94%
2,O=C(Nc1ccccc1C(F)(F)F)c1ccncc1,91%
3,COc1cccc(NC(=O)CCS(=O)(=O)c2ccc3c(c2)oc(=O)n3C)c1,89%
4,COC(=O)c1ccc(C2c3c(-c4ccccc4O)n[nH]c3C(=O)N2Cc2cccnc2)cc1 (configuration not stated),72%
5,Cc1ccc(NCc2ccccc2-c2nnc(-c3ccccc3Cl)o2)c(C)c1,83%
6,COc1ccc(CCNC(=O)CCn2c(=O)c3ccccc3n(Cc3ccccc3F)c2=O)cc1OC,93% (active)
7,CCc1ccccc1NC(=O)Cn1c(-c2nonc2N)nc2ccccc21,86%
8,CCOc1ccc(CNC(=O)Cn2c(=O)c3cccn3c3cccnc32)cc1,70%
9,CCOc1ccc(S(=O)(=O)N(CC(=O)NCc2ccccc2OC)c2ccccc2)cc1,37% (active)
10,COc1cccc(N2CCN(S(=O)(=O)c3ccc(-c4ccno4)cc3OC)CC2)c1,64%
11,CN(C)c1ccc(NC(=O)Cn2nnc3sc4c(c3c2=O)CCC(C(C)(C)C)C4)cc1 (configuration not stated),79%
12,CNC(=O)c1c(NC(=O)c2ccc(S(=O)(=O)N3CCCC(C)C3)cc2)sc2c1CCC2 (configuration not stated),92%
13,Cn1nnnc1SCCCNCc1cccc(OCc2ccc(Cl)cc2)c1,-3% (active)
14,Cc1cc(C(=O)NCc2ccccc2)c2c(C)nn(-c3cccc(F)c3)c2n1,55%
15,CCN1CCOC(=O)C1CC(=O)Nc1cc(C)cc(C)c1 (configuration not stated),142%
16,CC(C)(C)OC(=O)N1CCC(c2c(C(=O)NCCN3CCOCC3)cnn2-c2ccc(F)cc2)CC1,73%
17,CC(C)c1ccc(OCC(=O)NC(Cc2c[nH]c3ccccc23)C(=O)O)cc1 (configuration not stated),42% (active)
18,CCN(CC)S(=O)(=O)c1nnc(NC(=O)COc2cccc(C)c2)s1,94%
19,COCCn1c(SCC(=O)c2ccccc2)nc2cc(C(=O)NC3CCCC3)ccc2c1=O,87%
20,CCc1ccc2oc(C(=O)NCc3ccccc3)cc(=O)c2c1,66%
21,CCCN(CCC)S(=O)(=O)c1ccc(C)cc1,97%

row,SMILES,survival
1,Cc1ccc(-n2nc(C(=O)NC(C)C)c(=O)n(C)c2=O)cc1,78%
2,Cc1ccc(N(CC(=O)NC2CCCC2)C(=O)c2ccc(N3CCCC3)nc2)cc1,89%
3,CC(=O)Nc1cccc(NC(=O)C(=O)NCCc2csc3nc(-c4ccccc4F)nn23)c1,64%
4,O=C(NC1CCCCC1)C(c1cccs1)N(Cc1ccco1)C(=O)C1COc2ccccc2O1 (configuration not stated),96%
5,O=C1CC(c2nc(-c3cccc(Cl)c3)no2)CN1c1ccc2c(c1)OCCO2 (configuration not stated),144%
6,O=C(NCc1ccccc1)c1ccc(CSc2nc3cccnc3n2Cc2cccc(F)c2)cc1,101%
7,Cc1ccc(C(=O)Nc2nc3n(n2)C(c2ccccc2)C=C(c2ccccc2)N3)cc1 (configuration not stated),57%
8,COCCCNC(=O)Cn1nc(N2CCN(c3ccccc3)CC2)ccc1=O,91%
9,Cc1cc2c(cc1S(=O)(=O)N(C)CC(=O)Nc1ccc(C#N)cc1)OCC(=O)N2,76%
10,Cc1ccc2cccc(NC(=O)COc3ccccc3Cl)c2n1,179%
11,Cc1cc(C)c(S(=O)(=O)N2CCC(N3CCN(Cc4ccccc4)C(=O)C3=O)CC2)c(C)c1,68%
12,CC(=O)N1CCc2cc(Br)cc(S(=O)(=O)CCC(=O)N3CCN(c4ccccc4)CC3)c21,53% (active)
13,O=C(CCOc1ccccc1)N(Cc1cccnc1)c1nc2c(Cl)cccc2s1,80%
14,Cc1ccc(C)c(NC(=O)C(=O)NCC(c2cccnc2)N2CCN(c3ccc(F)cc3)CC2)c1 (configuration not stated),15% (active)
15,COc1ccc(NC(=O)Cn2c(=O)c3cccn3c3ccccc32)cc1Cl,42% (active)
16,CCc1ccc(OC(C)C(=O)N2CCC(c3nc4ccccc4o3)CC2)cc1 (configuration not stated),85%
17,CC(=O)Nc1nonc1-c1nnc(SCC(=O)Nc2cccc(F)c2)n1-c1ccccc1,19% (active)
18,O=S(=O)(NCCc1ccc(Cl)cc1)c1ccc(N2CCCCS2(=O)=O)cc1,93%
19,CCc1c(CN2CCN(c3ccc(F)cc3)CC2)csc1C,38% (active)
20,CCc1ccc(NC(=O)CSc2nnc(C(C)C)n2CC)cc1,96%
